IMPase inh: qHTS Assay for Identifying the Cell-Membrane Permeable IMPase Inhibitors. CHO-M1 cells, IP1 accumulation, HTRF TR-FRET ratio. 120,000 tested, under 10 active. inhibition (IP1 accumulation), % at 46.1 µM; active = well fitted curve in the direction sought with a large enough effect in the signal ratio, not every such curve was filed as active; inconclusive = small, poorly fitted or top-dose-only effect, or a change in a side signal; inactive = no such curve, though single readings can be large or run the other way; the % refers to the signal ratio;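 note: cells stimulated with carbachol in lithium chloride buffer; plate controls were DMSO basal wells for no effect and reference inhibitor wells for full effect; higher means more IMPase inhibition seen as more IP1 and lower FRET ratio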
Target sequence (P97697 whole entry, looked up): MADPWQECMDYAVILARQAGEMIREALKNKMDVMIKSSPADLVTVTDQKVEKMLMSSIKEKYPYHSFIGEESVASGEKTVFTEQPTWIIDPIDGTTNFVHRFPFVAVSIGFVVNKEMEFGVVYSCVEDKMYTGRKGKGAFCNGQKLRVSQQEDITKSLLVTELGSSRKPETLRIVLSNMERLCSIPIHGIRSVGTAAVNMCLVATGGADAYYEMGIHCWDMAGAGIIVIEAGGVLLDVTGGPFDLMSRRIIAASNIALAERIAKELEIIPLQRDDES
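CHO-M1, 2000 cells/well, cultured 16–30 h; cpd up to 46 uM; carbachol (50 uM solution, stimulation buffer w/ 50 mM LiCl, pH 7.4), 30 min 37C; IP-One TR-FRET, 10 min RT; Ex 320/Em 665, 620; Hill-fit AC50.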
Lamin A splicing: qHTS Assay for Modulators of Lamin A Splicing; HeLa LMNA splicing GFP/RFP minigene ratio, 48 h; Potency, µM (highest dose often 46.1 µM), for inactives: at the highest dose ratio change, negative = inhibition, hits mostly inhibitors; actives 0.01% (n = 200,000); active = well fitted inhibition curve with a large enough effect in the signal ratio, with a control signal flat, not every such curve was filed as active; inconclusive = small, poorly fitted or top-dose-only effect, or effect the other way, or a change in a side signal; the % refers to the signal ratio; note: potency is the fitted concentration of half-maximal effect
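S3 HeLa cells stably expressing lamin A-EGFP splicing minigene plus DsRed2, 600 cells/well, 48 h compound exposure at 37C. Laser-scanning cytometry; analysed as GFP (500-530 nm)/RFP (575-640 nm) total intensity ratio; 0.5% DMSO vehicle.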
ALDH1A1 block: qHTS Assay for Inhibitors of Aldehyde Dehydrogenase 1 (ALDH1A1). Purified ALDH1A1, NADH fluorescence, propionaldehyde substrate. actives 7.3% (n = 220,000). AID 1030, 2008. Potency, µM (highest dose often 75.3 µM), without a hit: top-dose activity, negative = inhibition, most hits filed as inhibitors;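 note: potency is the fitted concentration of half-maximal effect; plate controls were no enzyme wells and a reference inhibitor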
Target sequence (P00352 whole entry, looked up): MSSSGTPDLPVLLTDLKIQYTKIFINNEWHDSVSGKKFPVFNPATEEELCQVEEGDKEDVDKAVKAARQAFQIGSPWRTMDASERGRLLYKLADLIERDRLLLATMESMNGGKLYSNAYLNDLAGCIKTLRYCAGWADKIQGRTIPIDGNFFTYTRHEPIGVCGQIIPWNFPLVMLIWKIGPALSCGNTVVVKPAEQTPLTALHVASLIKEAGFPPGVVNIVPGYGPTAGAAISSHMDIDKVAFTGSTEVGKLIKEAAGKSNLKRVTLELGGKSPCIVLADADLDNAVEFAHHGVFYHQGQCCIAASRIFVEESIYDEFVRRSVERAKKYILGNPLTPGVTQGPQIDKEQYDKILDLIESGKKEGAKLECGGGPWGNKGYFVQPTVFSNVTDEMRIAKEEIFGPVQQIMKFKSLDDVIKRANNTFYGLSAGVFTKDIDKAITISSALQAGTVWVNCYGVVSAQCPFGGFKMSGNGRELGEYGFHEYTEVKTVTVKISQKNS
HPGD inh: qHTS Assay for Inhibitors of HPGD (15-Hydroxyprostaglandin Dehydrogenase); 15-hydroxyprostaglandin dehydrogenase [NAD(+)] (Homo sapiens), P15428; purified HPGD, NADH fluorescence kinetic, PGE2 substrate; Potency, µM, for the others: top-dose activity change, negative = inhibition, usual class: inhibitors; actives 4.3% (n = 150,000); AID 894, 2007; note: potency is the fitted concentration of half-maximal effect
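NADH formation kinetics: reaction with 30 uM PGE2 and 1 mM NAD+ (final), 20 nM enzyme, Tris-HCl pH 8 with Tween 20, after 15 min compound preincubation at room temperature. Fluorescence change, last versus first of five reads.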
Luc counter: Counterscreen for Luciferase (Kinase-Glo TM) Inhibition; AID 1379, 2008; Kinase-Glo luciferase, ATP luminescence, 8 min; actives 0.28% (n = 200,000); Potency, µM (doses to about 38.3 µM), without a hit: top-dose activity change, negative = inhibition, most hits filed as inhibitors; active = well fitted inhibition curve with a large enough effect; inconclusive = small, poorly fitted or top-dose-only effect; note: potency is the fitted concentration of half-maximal effect; nearly all actives have a fitted effect of over 60% in size
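Compounds were added to a substrate mix at pH 7.2 (50 mM imidazole, 10 uM ATP, within the enzyme's linear range), followed by Kinase-Glo detection reagent; luminescence was measured after 8 minutes at ambient temperature.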
PNC inhibitor: High Content Assay for Compounds that inhibit the Assembly of the Perinucleolar Compartment; actives 3.1% (n = 140,000); PC3M PTB-GFP, PNC prevalence imaging, 16 h; stronger effect = lower value; AID 2417, 2010; activity change (PNC), negative = inhibition, % at 10 µM;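 active = readout at or below -70, meaning at least 70% loss of cells showing the perinucleolar compartment, a nuclear body marking cancer cells; inconclusive = readout between -30 and a set limit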;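 note: plate controls were DMSO wells for no effect and camptothecin positive control wells for full effect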
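Read-out is percentage of cells bearing a perinucleolar compartment, from automated 20x imaging of fixed, Hoechst-stained PC3M PTB-GFP cells. Cells were seeded 4 h, then exposed 16 h to compound (23 nl of library stock) in duplicate plates.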
The depositor's hits bear a star; ? = inconclusive; · = no result given; [ ] = remark or other dose. In the library only some 10% were active in any assay of this set; here they are far more common. Unless noted, calls come from the whole dose curve; as a rule, active = well fitted inhibition curve with a large enough effect (not every such curve was filed as active); inconclusive = small, poorly fitted or top-dose-only effect, or another doubt; inactive = no such curve, though single readings can be large or run the other way. Unless noted, % is set by controls: 0 for no effect and ±100 for the full control effect.

SMILES	IMPase inh	Lamin A splicing	ALDH1A1 block	HPGD inh	Luc counter	PNC inhibitor
CCCCn1c(SCc2cccc([N+](=O)[O-])c2)nc2ccsc2c1=O	·	?	?	-7%	-4%	93
CC(C)(C)OC(=O)N1CCC[C@H]1C(O)(c1ccccc1)c1ccccc1	·	·	9%	0%	-1%	·
O=[N+]([O-])c1ccc(NC(=S)N2CCN(c3ccc(F)cc3)CC2)cc1	4	6%[0.0737 µM]	4%	-15%	0%	44
CCCCc1ccc(NC(=S)Nc2ccc(Cl)c(S(=O)(=O)N(C)C)c2)cc1	·	?	?	-12%	0%	-119*
COc1ccc(-c2nc3cnc(N4CCNCC4)nc3n(C3CC3)c2=O)cc1	·	·	?	?	1%	·
Nc1cccn2c(-c3ccc(Cl)cc3)cnc12	·	-5%[9.22 µM]	28µM*	·	-8%	·
COc1cccc(OC)c1OCCCOc1ccc([N+](=O)[O-])cc1Cl	·	?	-2%	16µM*	1%	-16
CC(=O)c1nnn(-c2cccc([N+](=O)[O-])c2)c1C	·	·	-7%	·	-2%	·
Cc1ccccc1NC(=O)N1CCN(C/C=C/c2ccccc2)CC1	·	?	9%	·	3%	·
CCN1C(=O)C(O)(CC(=O)c2cccc(-n3cccc3)c2)c2ccccc21 (stereo not given)	·	0%[46 µM]	4.5µM*	·	-5%	·
CCN1C(=O)c2cccc3c(S(=O)(=O)Nc4ccccc4OC)ccc1c23	9	?	4.5µM*	-9%	-1%	68
COc1cc2cc(C#N)c(SCC(=O)N3CCOCC3)nc2cc1OC	3	-10%	-1%	-28%	1%	-100*
CC(=O)c1ccccc1[N+](=O)[O-]	·	·	-6%	-5%	·	·
Cc1ccccc1CNC(=O)c1c(C)oc2c1C1=NCCN1C=N2	·	12%[46 µM]	·	·	·	·
O=c1oc2cc(Br)ccc2n1CSC1=NCCS1	2	?	?	22µM*	-7%	-20
COC(=O)CC1[C@@]2(C)C[C@]34OC5(C)OC6(C7CC(=O)OC(c8ccoc8)[C@]7(C)CCC6(O5)[C@]13C)C(OC(C)=O)[C@]4(OC(C)=O)C2OC(C)=O (stereo not given in full)	·	-5%	10%	-2%	1%	·
CC(C)n1cc(/C=C2/NC(=O)N(c3cccc(Cl)c3)C2=O)c2ccccc21	-3	?	?	-20%	1%	-100*
O=C(COc1ccccc1)N1CCN(C(=O)c2cccc(F)c2)CC1	-2	6%	-11%	-1%	-1%	-10
Cc1ccccc1-n1c(=O)c2c3c(sc2n2cnnc12)CCCC3	4	·	·	·	·	·
COc1ccc(CC2(CO)CCN(S(=O)(=O)c3sccc3C)CC2)cc1	·	·	8.9µM*	·	-1%	·
COc1ccc(N/C=C(/C(C)=O)c2ccccc2)cc1	-6	-10%	10µM*	22µM*	-1%	?
CC(C)(C)NC(=O)CN(Cc1cccs1)C(=O)CN1C(=O)C(=O)c2ccccc21	·	·	0.028µM*	·	4%	·
C/C(=C\c1ccc(C)o1)C(=O)c1c(C)cc(C)[nH]c1=O	·	17%[9.22 µM]	?	·	3%	·
O=C(CSc1ccc(Cl)cc1)NCC1CCCO1 (stereo not given)	-5	4%	5%	?	7%	24
COC(=O)c1sccc1NC(=S)N1CCN(c2ccccc2)CC1	·	?	5%	-5%	-3%	5
SMILES	IMPase inh	Lamin A splicing	ALDH1A1 block	HPGD inh	Luc counter	PNC inhibitor
Cc1ccccc1-c1cc(C(=O)Nc2sc(C(=O)OC(C)C)c(C)c2C#N)c2ccccc2n1	12	?	8.9µM*	16µM*	-7%	?
Cc1ccc(-c2n[nH]c(=O)c3ccccc23)cc1S(=O)(=O)NC(C)(C)C	·	·	?	·	-2%	·
N#CC1=C(N)C(C#N)(C#N)[C@H](c2ccncc2)[C@H]2CN(C(=O)OCc3ccccc3)CC=C12	-3	-8%	-4%	-25%	3%	-100*
COc1ccc(CCN2C(=O)CC(Sc3ncccc3C(=O)O)C2=O)cc1OC (stereo not given)	0	-18%	3.5µM*	-12%	-3%	?
c1ccc(C[C@@H](Nc2cccnc2)c2ccccc2)cc1	·	·	8%[13.5 µM]	-1%	-1%[7.66 µM]	·
Cc1oc(C(=O)Nc2ccc(C(=O)O)cc2)cc1COc1ccccc1	0	?	-7%	20µM*	-3%	?
O=c1oc2ccccc2c(NCc2ccccc2F)c1[N+](=O)[O-]	-1	-7%	1.1µM*	16µM*	2%	-11
Cc1nc(N2CCN(C(=O)COc3ccccc3)CC2)c2c(C)c(C)sc2n1	13	?	11µM*	?	-1%	-22
O=C1CS/C(=N/N=C2CCCC2)N1	·	·	-4%	·	14%	·
COc1ccc(OCC(=O)N2CCN(C(=O)c3cccc(OC)c3OC)CC2)cc1	0	·	·	·	·	·
Oc1cc2c(cc1O)C(c1ccccc1)CNCC2 (stereo not given)	·	-29%	?	?	-10%	·
CCC(C)NC(=O)C1c2cc(OC)c(OC)cc2C(=O)N(C)C1c1ccc(OC)cc1 (stereo not given)	-7	3%	2%	-11%	1%	-100*
O=C(c1cccc(F)c1)N1CCC[C@@]2(CCN(Cc3ccccc3)C2)C1	·	·	-7%	18µM*	-1%	·
O=C(c1ccc(NC(=S)NCc2ccc(Cl)cc2)cc1)N1CCCCC1	·	·	?	·	0%	·
Nc1cnn(Cc2ccccc2F)c1	·	-12%[46 µM]	14µM*	·	2%	·
CCOc1ccc(S(=O)(=O)N2CCCCCC2)cc1	-1	7%	-3%	-18%	-2%	?
CCc1ccc2[nH]c(=O)c(C(c3nnnn3CC3CCCO3)N3CCCc4ccccc43)cc2c1 (stereo not given)	-2	9%	7.9µM*	-23%	-3%	?
COC(=O)[C@](C)(N)Cc1ccc(O)cc1	3	·	·	·	·	·
O=C(NCCNCc1cccs1)c1ccccc1F	·	?	-16%	·	1%	·
N#C/C(=C/c1ccc(N2CCOCC2)o1)C(=O)Nc1ccccc1	·	?	22µM*	·	0%	·
COc1ccc(NC(=O)CSc2nc(-c3ccc(OC)cc3)cc(=O)[nH]2)cc1	-16	·	·	·	·	·
O=C(Cc1ccccc1F)Nc1nc(-c2cccnc2)cs1	·	·	25µM*	·	-3%	·

Compound activity as filed in PubChem BioAssay.
